Here are results for seven compounds from PubChem BioAssay (NCI).

“And” between values parts separate entries of the source, which are not always exact repeats. Identical values can stand only once. Compounds without any hit were thinned out: in the full panel of roughly 79,000, 15% have a hit. More than one record can exist for a structure, and the calls need not agree. The source made the active and inactive calls. Cut-off read from the data, not from the text of the source: active = growth inhibition above about 70%; inactive = the rest.

Assay [1] in a line: NCI Yeast Anticancer Drug Screen. Data for the rad50 strain (AID 155).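 Note: 0% = growth of vehicle-only cultures of the same strain.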 The following applies: S. cerevisiae rad50 strain growth inhibition, stronger effect = higher value. The method, boiled down:
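Yeast carrying a defined DNA repair defect were exposed to test compounds, and growth was compared with vehicle-treated controls to give percent inhibition.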

Assay [2] can be described thus: NCI Yeast Anticancer Drug Screen. Data for the mec2-1 strain (AID 157). The following applies: S. cerevisiae mec2-1 strain, stronger effect = higher value. The method in brief: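 Strain: mec2-1 (DNA repair/cell cycle alteration). Compound exposure, then growth measured; inhibition expressed relative to vehicle.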
Assay [3] is described as follows: NCI Yeast Anticancer Drug Screen. Data for the sgs1 mgt1 strain (AID 161).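 Note: 0% = growth of cultures given vehicle only.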 To be noted: S. cerevisiae sgs1 mgt1 strain, stronger effect = higher value. The method, boiled down: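 Inhibition of yeast growth, normalised to vehicle-treated controls, is reported for a strain bearing genetic alterations in DNA damage repair.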
Assay [4] can be described thus: NCI Yeast Anticancer Drug Screen. Data for the cln2 rad14 strain (AID 165).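 Note: 0% = growth equal to vehicle treated cultures.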 The following applies: S. cerevisiae cln2 rad14 strain, stronger effect = higher value. The method, boiled down:
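Compounds are applied to the cln2 rad14 yeast strain, and growth is then compared with that of vehicle-treated cultures to give inhibition.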

The nature of assay [5]: NCI Yeast Anticancer Drug Screen. Data for the bub3 strain (AID 167). To be noted: S. cerevisiae bub3 mutant strain, stronger effect = higher value. The method, boiled down:
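Compounds were applied to a genetically altered yeast strain carrying a cell-cycle control defect. Growth inhibition was scored against vehicle-treated controls.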

Assay [6] is described as follows: NCI Yeast Anticancer Drug Screen. Data for the mlh1 rad18 strain (AID 175). To be noted: S. cerevisiae mlh1 rad18 strain growth inhibition, stronger effect = higher value. The method, boiled down:
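Read-out is yeast growth inhibition, calculated against vehicle-only controls. The compound was applied to a strain engineered with DNA damage repair alterations.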

The mark [7] stands for this setting: at 5.0 µM (retest, dose inferred, filed as 0.5).
Where [8] appears, read: at 50.0 µM (retest, dose inferred, filed as 5.0).

On to `CCCCC(O)CC` (stereo unspecified), for which the growth inhibition is -6% (inactive) in assay [1] (setting [7]); 0% (inactive) in assay [1] (setting [8]); -10% (inactive) and 9.8% (inactive) in assay [1] (at 50.0 µM); -8% (inactive) in assay [2] (setting [7]); -3% (inactive) in assay [2] (setting [8]); -42.2% (inactive) and 12.4% (inactive) in assay [2] (at 50.0 µM). Besides, the growth inhibition was -2% (inactive) in assay [3] (setting [7]); 1% (inactive) in assay [3] (setting [8]); 11.6% (inactive) and 27.9% (inactive) in assay [3] (at 50.0 µM); -3% (inactive) in assay [4] (setting [7]); -1% (inactive) in assay [4] (setting [8]); 4.65% (inactive) and 48.2% (inactive) in assay [4] (at 50.0 µM). Also, the growth inhibition was -6% (inactive) in assay [5] (setting [7]); 0% (inactive) in assay [5] (setting [8]); -5.95% (inactive) and 1.55% (inactive) in assay [5] (at 50.0 µM); -4% (inactive) in assay [6] (setting [7]); 0% (inactive) in assay [6] (setting [8]); 0.4% (inactive) and -1.7% (inactive) in assay [6] (at 50.0 µM).
As for `Cn1c2ccccc2c(=O)c2ccccc21`, the growth inhibition was 4% (inactive) in assay [1] (setting [7]); 38% (inactive) in assay [1] (setting [8]); -16.6% (inactive) and 82% (active) in assay [1] (at 50.0 µM); 23% (inactive) in assay [2] (setting [7]); 9% (inactive) in assay [2] (setting [8]); -18.9% (inactive) and 13.4% (inactive) in assay [2] (at 50.0 µM). The growth inhibition in assay [3] (setting [7]) was -5% (inactive); in assay [3] (setting [8]) it was 9% (inactive); in assay [3] (at 50.0 µM), -17.4% (inactive) and 18.6% (inactive); in assay [4] (setting [7]), -4% (inactive); in assay [4] (setting [8]), -2% (inactive); in assay [4] (at 50.0 µM), -11.3% (inactive) and -35.4% (inactive). Also, the growth inhibition was -9% (inactive) in assay [5] (setting [7]); 1% (inactive) in assay [5] (setting [8]); 14.2% (inactive) and 3.6% (inactive) in assay [5] (at 50.0 µM); -1% (inactive) in assay [6] (setting [7]); 20% (inactive) in assay [6] (setting [8]); -28.4% (inactive) and 31.8% (inactive) in assay [6] (at 50.0 µM).
In the case of `O=C1C(CN2CCOCC2)CCCC1CN1CCOCC1` (stereo unspecified), the growth inhibition in assay [1] (setting [7]) was 0% (inactive); in assay [1] (setting [8]) it was 97% (active); in assay [1] (at 50.0 µM), 12.2% (inactive) and 1.25% (inactive); in assay [2] (setting [7]), 4% (inactive); in assay [2] (setting [8]) it was 98% (active); in assay [2] (at 50.0 µM), 35% (inactive) and 33.8% (inactive). The growth inhibition in assay [3] (setting [7]) was 2% (inactive); in assay [3] (setting [8]), 96% (active); in assay [3] (at 50.0 µM), 10.8% (inactive) and 24.9% (inactive); in assay [4] (setting [7]), 3% (inactive); in assay [4] (setting [8]), 97% (active); in assay [4] (at 50.0 µM), 19.1% (inactive) and -27.2% (inactive). The growth inhibition was 0% (inactive) in assay [5] (setting [7]); 95% (active) in assay [5] (setting [8]); 1.05% (inactive) and 69.5% (inactive) in assay [5] (at 50.0 µM); 3% (inactive) in assay [6] (setting [7]); 97% (active) in assay [6] (setting [8]); 26.8% (inactive) and 9.15% (inactive) in assay [6] (at 50.0 µM).
On to `CCCCCCCCCCCCc1ccc(S(=O)(=O)O)cc1.[Cu+2]`, for which the growth inhibition in assay [1] (setting [7]) was -6% (inactive); in assay [1] (setting [8]) it was 88% (active); in assay [1] (at 50.0 µM), 90.3% (active); in assay [2] (setting [7]), 14% (inactive); in assay [2] (setting [8]) it was 70% (active); in assay [2] (at 50.0 µM), 64.9% (inactive). Also, the growth inhibition in assay [3] (setting [7]) was 6% (inactive); in assay [3] (setting [8]), 97% (active); in assay [3] (at 50.0 µM) it was 41.2% (inactive); in assay [4] (setting [7]), 2% (inactive); in assay [4] (setting [8]) it was 81% (active); in assay [4] (at 50.0 µM) it was 17.3% (inactive). Besides, the growth inhibition in assay [5] (setting [7]) is -9% (inactive); in assay [5] (setting [8]), 82% (active); in assay [5] (at 50.0 µM) it was 43.8% (inactive); in assay [6] (setting [7]) it was 15% (inactive); in assay [6] (setting [8]), 93% (active); in assay [6] (at 50.0 µM), 66% (inactive).
Regarding `c1cc2c3c(c1)c1cc4c(cc1c[n+]3CC2)OCO4`, the growth inhibition in assay [1] (setting [7]) was 14% (inactive); in assay [1] (setting [8]), 38% (inactive); in assay [1] (at 50.0 µM), 89.9% (active); in assay [2] (setting [7]) it was 23% (inactive); in assay [2] (setting [8]) it was 36% (inactive); in assay [2] (at 50.0 µM) it was 92.5% (active). Further, the growth inhibition is 25% (inactive) in assay [3] (setting [7]); 41% (inactive) in assay [3] (setting [8]); 92.1% (active) in assay [3] (at 50.0 µM); 13% (inactive) in assay [4] (setting [7]); 18% (inactive) in assay [4] (setting [8]); 90.8% (active) in assay [4] (at 50.0 µM). Besides, the growth inhibition in assay [5] (setting [7]) was 2% (inactive); in assay [5] (setting [8]), 20% (inactive); in assay [5] (at 50.0 µM) it was 90.8% (active); in assay [6] (setting [7]), 25% (inactive); in assay [6] (setting [8]) it was 51% (inactive); in assay [6] (at 50.0 µM), 90.9% (active).
On to `CCCCCCCCCCCCCCCCOP(=O)(O)OP(=O)(O)OCC1OC(n2ccc(N)nc2=O)C(O)C1O` (stereo unspecified), for which the growth inhibition in assay [1] (setting [7]) is 97% (active); in assay [1] (setting [8]) it was 97% (active); in assay [1] (at 50.0 µM), -2% (inactive) and 81.4% (active); in assay [2] (setting [7]), 98% (active); in assay [2] (setting [8]), 98% (active); in assay [2] (at 50.0 µM), -2.65% (inactive) and 89.8% (active). Also, the growth inhibition in assay [3] (setting [7]) was 98% (active); in assay [3] (setting [8]), 98% (active); in assay [3] (at 50.0 µM), 55% (inactive) and 87.5% (active); in assay [4] (setting [7]) it was 92% (active); in assay [4] (setting [8]) it was 90% (active); in assay [4] (at 50.0 µM), 9.5% (inactive) and 84.7% (active). For the same compound, the growth inhibition in assay [5] (setting [7]) is 98% (active); in assay [5] (setting [8]), 98% (active); in assay [5] (at 50.0 µM), -9.4% (inactive) and 84.5% (active); in assay [6] (setting [7]) it was 94% (active); in assay [6] (setting [8]), 95% (active); in assay [6] (at 50.0 µM), 33% (inactive) and 90.5% (active).
Take `CC(NC(=O)C(N)Cc1ccccc1)C(=O)NC1C(CO)OC(n2cnc3c(N)ncnc32)C1O` (stereo unspecified): the growth inhibition in assay [1] (setting [7]) was 0% (inactive); in assay [1] (setting [8]), -1% (inactive); in assay [1] (at 50.0 µM) it was 32.2% (inactive); in assay [2] (setting [7]), 2% (inactive); in assay [2] (setting [8]) it was 17% (inactive); in assay [2] (at 50.0 µM), 76.9% (active). The growth inhibition is -5% (inactive) in assay [3] (setting [7]); -20% (inactive) in assay [3] (setting [8]); 3.5% (inactive) in assay [3] (at 50.0 µM); 0% (inactive) in assay [4] (setting [7]); -6% (inactive) in assay [4] (setting [8]); 97.7% (active) in assay [4] (at 50.0 µM). Besides, the growth inhibition was -3% (inactive) in assay [5] (setting [7]); -4% (inactive) in assay [5] (setting [8]); 96.5% (active) in assay [5] (at 50.0 µM); 12% (inactive) in assay [6] (setting [7]); 32% (inactive) in assay [6] (setting [8]); 69.5% (inactive) in assay [6] (at 50.0 µM).
